# An excerpt weighted towards active compounds, which were near 6.3% of everything screened.
# TGFb SMAD3 inh – qHTS for Inhibitors of TGF-b | HepG2 CAGA-GFP TGF-b/SMAD3 reporter, GFP fluorescence, 18 h; TGF-beta stimulated, 500 pg/mL final | actives 1.2% (n = 410,000) | AID 588855, 2011 | Potency, µM (titrated, usually from 46.1 µM), inactives show top-dose activity, negative = inhibition, usual class: inhibitors; also: % is scaled to controls: 0 for no effect and ±100 for the full control effect; nearly all actives have a fitted effect of over 65% in size
#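 First, reporter cells (HEPG2 CAGA-GFP) rested 2 h at 37 degrees C. Next, compounds were pinned in and TGF-beta added to 500 pg/mL final. After 18 h, GFP was imaged per cell and summed per well.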
# VP16 counter – VP16 counterscreen qHTS for inhibitors of ROR gamma transcriptional activity; Drosophila S2 Gal4-VP16 UAS-luciferase, luminescence, 20 h; Potency, µM (highest dose often 53.6 µM), without a hit: at the highest dose activity, negative = inhibition, usual class: inhibitors; actives 3.5% (n = 310,000); AID 2546, 2010;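 also: Gal4-VP16 expression switched on by copper sulfate through the metallothionein promoter; % is scaled to controls: 0 for no effect and ±100 for the full control effect; nearly all actives have a fitted effect of over 50% in size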
# RORgamma inh – qHTS for inhibitors of ROR gamma transcriptional activity. AID 2551, 2010. Nuclear receptor ROR-gamma (Mus musculus), P51450. Drosophila S2 Gal4-RORgamma UAS-luciferase reporter, 20 h. actives 5.4% (n = 310,000). Potency, µM (highest dose often 53.6 µM), without a hit: at the top dose activity change, negative = inhibition, actives largely listed as inhibitors; also: % is scaled to controls: 0 for no effect and ±100 for the full control effect; nearly all actives have a fitted effect of over 60% in size
# Target sequence (P51450 whole entry, looked up, the tested form may be a part): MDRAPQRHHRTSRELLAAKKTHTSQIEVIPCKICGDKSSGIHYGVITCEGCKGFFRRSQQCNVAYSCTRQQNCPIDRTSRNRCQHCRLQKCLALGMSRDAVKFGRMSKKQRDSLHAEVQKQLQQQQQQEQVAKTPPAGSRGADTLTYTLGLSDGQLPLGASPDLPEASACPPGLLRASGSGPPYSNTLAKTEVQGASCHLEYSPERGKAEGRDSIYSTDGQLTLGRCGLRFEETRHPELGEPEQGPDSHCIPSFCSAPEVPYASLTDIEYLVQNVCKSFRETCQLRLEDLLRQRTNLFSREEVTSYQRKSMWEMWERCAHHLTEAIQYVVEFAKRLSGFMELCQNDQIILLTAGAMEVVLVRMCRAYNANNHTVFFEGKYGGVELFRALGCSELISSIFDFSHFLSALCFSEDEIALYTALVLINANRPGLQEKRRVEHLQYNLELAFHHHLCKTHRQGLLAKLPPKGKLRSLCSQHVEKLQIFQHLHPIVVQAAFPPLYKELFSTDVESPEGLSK
#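 A Gal4/UAS one-hybrid system in insect cells: metallothionein-promoter Gal4–ROR gamma fusion plus Photinus luciferase reporter. Copper sulfate 700 uM final, 20 hr ambient incubation, luminescent detection after 10 min with reagent.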
# HepG2 tox-1 – qHTS for Inhibitors of TGF-b: Cytotox Counterscreen; HepG2 CAGA-GFP viability, ATP luminescence, 18 h; Potency, µM (doses to about 46.1 µM), inactives show at the top dose activity change, negative = cytotoxicity, actives largely listed as cytotoxic; actives 0.76% (n = 410,000)
#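 CellTiter-Glo luminescence gave cytotoxicity after 18 hours at 37 degrees C. The cells were HepG2 CAGA-GFP in 1% FBS DMEM, stimulated with 500 pg/mL TGF-beta after compound addition. %Activity was normalised to no-cell wells (complete cell-killing) and DMSO (no toxicity), and curves were fitted and classified.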
# ATXN2 expr inh – Primary qHTS for Inhibitors of ATXN expression; AID 1745845, 2022; HEK-293 ATXN2-luciferase reporter, luminescence, 24 h; actives 0.72% (n = 360,000); Potency, µM (highest dose often 57 µM), without a hit: top-dose activity change, negative = inhibition, usual class: inhibitors; also: % is scaled to controls: 0 for no effect and ±100 for the full control effect; nearly all actives have a fitted effect of over 55% in size
#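 ATXN2-luciferase reporter cells (luciferase flanked by upstream and downstream ATXN2 gene portions) were treated 24 h at 37 °C with compounds at up to 57 uM. SteadyGlo luminescence gave expression; GF-AFC fluorescence gave viability.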
# ATXN viability – Viability Counterscreen for Primary qHTS for Inhibitors of ATXN expression; S2 cells (HEK-293 line with an ATXN2-luciferase reporter) viability, CellTiter-Fluor protease fluorescence, 24 h; Potency, µM (titrated, usually from 56.7 µM), hits mostly cytotoxic; actives 0.49% (n = 400,000); also: nearly all actives have a fitted effect of over 40% in size
# TGFb CAGA inh – qHTS for Inhibitors of TGF-b: Confirmation of Cherry Picks; HepG2 CAGA-GFP TGF-b reporter, GFP fluorescence, 18 h; cells stimulated with TGF-beta, 500 pg/mL; actives 63% (n = 1,600); Potency, µM (doses to about 46.1 µM), for the others: at the top dose activity, negative = inhibition, actives largely listed as inhibitors; AID 720534, 2013; shares compounds with TGFb SMAD3 inh; also: % is scaled to controls: 0 for no effect and ±100 for the full control effect; nearly all actives have a fitted effect of over 65% in size
# HepG2 tox-2 – qHTS for Inhibitors of TGF-b: Cytotox Counterscreen for Cherry Picks; shares compounds with TGFb SMAD3 inh; HepG2 CAGA-GFP viability, ATP luminescence, 18 h; cells stimulated with TGF-beta, 500 pg/mL; Potency, µM (doses to about 46.1 µM), for inactives: top-dose activity, negative = cytotoxicity, usual class: inhibitors; actives 27% (n = 1,600); AID 720535, 2013; also: % is scaled to controls: 0 for no effect and ±100 for the full control effect; nearly all actives have a fitted effect of over 70% in size
# CCL64 TGFb inh – qHTS for Inhibitors of TGF-b: CCL64 Cells Orthogonal Assay for Cherry Picks; shares compounds with TGFb SMAD3 inh; actives 41% (n = 1,600); Potency, µM (top dose mostly 46.1 µM), for the others: at the top dose activity, negative = inhibition, usual class: inhibitors; AID 720536, 2013; CCL64 CAGA-GFP reporter, TGF-b stimulated, GFP fluorescence, 18 h; also: nearly all actives have a fitted effect of over 65% in size
# COP TGFb inh – qHTS for Inhibitors of TGF-b: Hit Validation in HepG2 Cells using COP promoter. shares compounds with TGFb SMAD3 inh. HepG2 COP-GFP TGF-b reporter, GFP fluorescence, 18 h; cells stimulated by added recombinant TGF-beta. Potency, µM (highest dose often 46.1 µM), without a hit: at the top dose activity, negative = inhibition, hits mostly inhibitors. actives 3% (n = 1,600); also: nearly all actives have a fitted effect of over 70% in size
# Starred values were filed as active, the others as inactive; i = inactive; ? = inconclusive; . = not tested or not shown; ! = a repeat was not active; [ ] = dose if it differs, or a comment. Calls follow the shape of the dose curve; as a rule, active = well fitted curve in the direction sought with a large enough effect; inconclusive = small, poorly fitted or top-dose-only effect, or another doubt; inactive = no such curve, though single readings can be large; an effect the other way counts as inactive or inconclusive. Potency is read from the fitted curve at half-maximal effect.
SMILES,TGFb SMAD3 inh,VP16 counter,RORgamma inh,HepG2 tox-1,ATXN2 expr inh,ATXN viability,TGFb CAGA inh,HepG2 tox-2,CCL64 TGFb inh,COP TGFb inh
C=CCNC(=O)c1onc(CSc2ccc(F)cc2)c1C(=O)NCCOC,?,-2.1%,31.9%,1.9%,-1.3%,i,-7.3%,2.2%,12.4%,-0.7%
CCCN1CCC2(CC1)C(C#N)=C(N)Oc1c2sc2nc(C)cc(C)c12,17.0%,-3.6%,-8.9%,-18.2%,17.1%,i,.,.,.,.
Cc1cccc(/C=C2/Sc3ccc(C(=O)NCCN4CCCC4)cc3NC2=O)c1,?,-29.2%,?,-131.3%,.,?,.,.,.,.
O=C(N/N=C/c1cccs1)c1[nH]ncc1Br,20.4%,-10.1%,-14.8%,-24.4%,2.4%,i,.,.,.,.
O=C1c2ccccc2C(=O)c2c1oc(C(F)(F)F)c2C(=O)c1ccccc1,1.12µM*,-13.6%,-7.5%,1.12µM*,?,?,4.61µM*,4.11µM*,4.61µM*,3.66µM*
COc1ccc(Cl)cc1NC(=O)CN1c2ccccc2CC1C (configuration not stated),?,?,?,-40.2%,-17.8%,i,?,-21.0%,?,28.3%
CC(NC(=O)CC(c1ccccc1)c1cc(Cl)ccc1O)c1ccccc1 (configuration not stated),15.8µM*,3.2%,38.6%,-1.2%,-0.7%,?,?,23.1µM*,18.4µM*,57.1%
Oc1c(CN2CCOCC2)cc(COCc2ccccc2)c2cccnc12,1µM*,0.0891µM*,0.794µM*,-38.1%,5.62µM*,i,-21.9%,?,8.2µM*,20.8%
O=C(C[N+]1(CCO)CCOCC1)c1ccc2ccccc2c1,23.0%,.,.,14.2%,.,.,.,.,.,.
COc1ccc(-c2cc(C(=O)N(C)CC(=O)Nc3cccc(F)c3)c3ccccc3n2)cc1,?,.,.,-10.7%,-9.7%,?,18.4µM*,?,?,82.1%
O=C(Oc1c(CN2CCOCC2)cc(Cl)c2cccnc12)c1ccccc1Br,3.16µM*,3.98µM*,6.31µM*,-136.1%,.,?,-10.6%,?,?,1.2%
Cc1[nH]c2ccccc2c1/C=N/Nc1nc2ccccc2[nH]1,?,-18.8%,-1.5%,-3.0%,?,?,.,.,.,.
CC(=O)Nc1ccc(S(=O)(=O)N2CCN(Cc3nc4sc(C)c(C)c4c(=O)[nH]3)CC2)cc1,?,-6.3%,0.4%,-7.3%,-11.7%,i,-6.0%,-11.0%,16.4%,-15.1%
O=C(Nc1ccccc1)c1ccc(CN2CCc3ccccc3C2)cc1,1.7%,20.5%,36.6%,-18.3%,-17.5%,i,.,.,.,.
Cc1sc2ncnc(N3CCC(C(=O)N(C)CC(=O)Nc4ccc(Cl)c(C(F)(F)F)c4)CC3)c2c1C,11.2µM*,.,.,-7.8%,?,?,5.17µM*,?,9.2µM*,59.4%
Clc1ccccc1Nc1nc(-c2ccncc2)nc2ccccc12,-10.4%,-2.1%,0.0%,-54.9%,-35.3%,i,-13.5%,23.1µM*,?,52.4%
CCCC[C@H]1COCCS(=O)(=O)N1Cc1ccc(Br)cc1,10µM*!,2.8%,4.0%,0.3%,-17.5%,i,?,-17.1%,?,15.9%
CC(C)(C)n1ncc2c(=O)n(Cc3cccc(C(F)(F)F)c3Cl)cnc21,-1.4%,.,.,6.0%,.,.,.,.,.,.
O=C1NC(Cc2ccc(O)cc2)c2nc3ccc(Cl)cc3c(=O)n2-c2cc3ccccc3cc21 (configuration not stated),7.94µM*,.,.,12.7%,?,?,8.2µM*,?,5.8µM*,45.3%
CCn1nc(C(=O)OC(C(=O)c2c[nH]c3ccccc23)c2ccccc2)c2ccccc2c1=O (configuration not stated),11.2µM*,-2.6%,23.6%,-26.5%,8.0%,i,20.6µM*,-17.6%,?,-17.3%
O=c1ncccn1[C@@H]1O[C@H](CO)[C@@H](O)[C@H]1O,.,-3.0%,-5.9%,.,.,.,.,.,.,.
Clc1cccc(Nc2nc(-c3ccncc3)nc3ccccc23)c1,1.6%,-1.1%,-5.3%,-40.9%,?,?,?,?,?,9.2%
Cc1ccc(CNC(=O)c2cnn3c(C)c(Cc4c(F)cccc4Cl)c(C)nc23)cc1,10.0%,.,.,-11.1%,-25.6%,?,.,.,.,.
O=C1[C@@H](Oc2ccccc2)[C@@H](c2cnc3ccccc3c2)N1c1ccccc1,11.2µM*,.,.,-22.0%,-28.9%,?,20.6µM*,-7.8%,16.4µM*,-7.8%
COCCN(C(=O)COC(=O)c1ccccc1Nc1ccccc1)c1c(N)n(Cc2ccccc2)c(=O)[nH]c1=O,11.2µM*,.,.,-2.6%,?,?,14.6µM*,-28.0%,1.64µM*,20.4%
COc1cccc(CN(Cc2ccco2)c2cnc(S(C)(=O)=O)nc2C(=O)Nc2cccc(Cl)c2C)c1,-17.0%,.,.,0.2%,0.6%,i,.,.,.,.
CCOC(=O)C1CCN(C(c2cccnc2)c2c(NC(=O)c3ccco3)sc(C)c2C)CC1 (configuration not stated),7.94µM*,5.9%,18.5%,-52.8%,?,i,20.6µM*,?,?,17.9%
COC(=O)c1ccc(C(=O)NCC2Cc3cccc(-c4ccc(C(=O)OC)cn4)c3O2)cc1 (configuration not stated),.,.,.,.,.,i,.,.,.,.
COc1cccc(-n2cc(CN(C)Cc3nc(Cc4cccc(F)c4)no3)cn2)c1,-5.8%,2.9%,0.1%,-3.1%,-13.1%,i,.,.,.,.
CCCNS(=O)(=O)c1cc(-c2nn3c(C)nnc3c3ccccc23)ccc1C,14.3%,.,.,-26.5%,41.8%,i,.,.,.,.

# Assay outcomes (PubChem BioAssay)
